Measurements as given in article PMC5540273 (PLoS ONE, 2017).

Key:
Conditions in all cases: concentration: 1 μM,replicates: in singlicate; n = 1
DCAMKL2 = tested on: T1, DCAMKL2
T1 construct: gene DCLK2

DCAMKL3 = tested on: T2, DCAMKL3
T2 construct: gene DCLK3

DDR1 = tested on: DDR1
DDR2 = tested on: DDR2
DLK = tested on: T3, DLK
T3 construct: gene MAP3K12

DMPK2 = tested on: T4, DMPK2
T4 construct: gene CDC42BPG

DMPK = tested on: DMPK
DRAK1 = tested on: T5, DRAK1
T5 construct: gene STK17A

DRAK2 = tested on: T6, DRAK2
T6 construct: gene STK17B

DYRK1A = tested on: DYRK1A
DYRK1B = tested on: DYRK1B
DYRK2 = tested on: DYRK2
EGFR = tested on: EGFR
EIF2AK1 = tested on: EIF2AK1
EPHA1 = tested on: EPHA1
EPHA2 = tested on: EPHA2
EPHA3 = tested on: EPHA3
EPHA4 = tested on: EPHA4
EPHA5 = tested on: EPHA5
EPHA6 = tested on: EPHA6
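Also: KINOMEscan kinase panel screen.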

Row | Compound | %Inh (DCAMKL2) [%] | %Inh (DCAMKL3) [%] | %Inh (DDR1) [%] | %Inh (DDR2) [%] | %Inh (DLK) [%] | %Inh (DMPK2) [%] | %Inh (DMPK) [%] | %Inh (DRAK1) [%] | %Inh (DRAK2) [%] | %Inh (DYRK1A) [%] | %Inh (DYRK1B) [%] | %Inh (DYRK2) [%] | %Inh (EGFR) [%] | %Inh (EIF2AK1) [%] | %Inh (EPHA1) [%] | %Inh (EPHA2) [%] | %Inh (EPHA3) [%] | %Inh (EPHA4) [%] | %Inh (EPHA5) [%] | %Inh (EPHA6) [%]
1 | Cn1cc(-c2cccc3c(N)c(C(N)=O)nnc23)cn1 | 13 | 23 | 0 | 0 | 27 | 7 | 0 | 79 | 12 | 56 | 8 | 70 | 22 | 18 | 0 | 0 | 24 | 0 | 14 | 17
2 | Cc1n[nH]c2cc(Nc3ccnc(Nc4cccc(CN5CCOCC5)c4)n3)ccc12 [GW682569] | 0 | 0 | 70 | 55 | 52 | 0 | 0 | 53 | 16 | 2 | 4 | 25 | 22 | 0 | 52 | 14 | 25 | 17 | 0 | 17
3 | COC(=O)c1cccc(NC(=O)NC2CCN(c3ccnc(NCc4ccc(F)cc4)n3)CC2)c1 [GSK1379860] | 18 | 3 | 18 | 0 | 17 | 12 | 0 | 0 | 34 | 18 | 21 | 2 | 51 | 0 | 0 | 10 | 0 | 6 | 0 | 8
4 | CS(=O)(=O)Nc1ccc(-c2ccnc3[nH]ccc23)cc1 [GSK993273] | 0 | 0 | 0 | 0 | 83 | 13 | 51 | 99.2 | 20 | 88 | 84 | 44 | 17 | 1 | 19 | 0 | 0 | 20 | 0 | 6
5 | Cn1ccc2ncnc(Oc3ccc(NC(=O)Nc4cncc(C(F)(F)F)c4)c(Cl)c3)c21 | 0 | 0 | 100 | 99.9 | 0 | 0 | 0 | 0 | 0 | 0 | 5 | 0 | 0 | 0 | 17 | 81 | 92.5 | 57 | 45 | 97.5
